# Most compounds without a hit are left out; they make up all but 9.5% or so of the library.
# Tau fluor cs: counter-screen for tau fibril formation inhibitors | tau K18 P301L Alexa594 fluorescence, heparin fibrillization | Potency, µM (series often up to 57.7 µM) | hit rate 0.93% among 280,000; further: nearly all actives have a fitted effect of over 55% in size
#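 Human K18 P301L tau (15 uM unlabeled plus 0.24 uM Alexa 594-labeled, final) in 100 mM sodium acetate pH 7 was mixed with compound and 20 uM heparin and incubated 6 hr at 37 C.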
# Tau FP inhib: inhibitors of human tau fibril formation. K18 P301L tau heparin fibrillization, Alexa594 FP, 6 h. Potency, µM (titrated, usually from 57.7 µM), usual class: inhibitors. hit rate 0.39% among 280,000; further: nearly all actives have a fitted effect of over 55% in size
# Target sequence (P10636 561-689 P618L limits assumed): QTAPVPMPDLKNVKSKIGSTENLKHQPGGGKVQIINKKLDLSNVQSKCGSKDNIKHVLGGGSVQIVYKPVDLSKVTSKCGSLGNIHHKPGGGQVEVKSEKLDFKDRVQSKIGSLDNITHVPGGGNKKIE
#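 Human tau K18 […] P301L fragment, 15 uM unlabeled plus 0.24 uM Alexa 594-labeled tau (final), with compound and 20 uM heparin in 100 mM sodium acetate pH 7; 6 hr at 37 C, then Alexa 594 FP read.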
# ALDH1A1 inh: inhibitors of human aldehyde dehydrogenase 1A1. P00352. Purified ALDH1A1, NADH fluorescence, propionaldehyde substrate. Potency, µM (series often up to 75.3 µM), usual class: inhibitors. hit rate 7.3% among 220,000. AID 1030; active means well fitted inhibition curve with a large enough effect, not every such curve was filed as active; inconclusive means small, poorly fitted or top-dose-only effect, or another doubt; inactive means no such curve, though single readings can be large or run the other way
# Target sequence (P00352 whole entry, looked up): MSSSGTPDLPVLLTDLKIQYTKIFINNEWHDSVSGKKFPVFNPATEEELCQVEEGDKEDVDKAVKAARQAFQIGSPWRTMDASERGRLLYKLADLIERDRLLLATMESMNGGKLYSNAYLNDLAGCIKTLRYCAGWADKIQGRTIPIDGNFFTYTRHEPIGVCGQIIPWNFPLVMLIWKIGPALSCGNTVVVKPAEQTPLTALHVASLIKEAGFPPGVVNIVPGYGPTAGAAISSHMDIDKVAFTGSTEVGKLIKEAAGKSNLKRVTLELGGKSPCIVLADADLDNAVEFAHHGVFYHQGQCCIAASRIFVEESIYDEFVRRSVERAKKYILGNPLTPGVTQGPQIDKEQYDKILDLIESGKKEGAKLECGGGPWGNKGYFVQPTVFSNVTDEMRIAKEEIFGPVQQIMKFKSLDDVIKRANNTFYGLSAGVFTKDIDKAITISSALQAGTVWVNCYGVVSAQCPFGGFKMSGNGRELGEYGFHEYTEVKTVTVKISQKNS
# HPGD block: HPGD (human) dehydrogenase inhibition; purified HPGD, NADH fluorescence kinetic, PGE2 substrate; Potency, µM, hits mostly inhibitors; hit rate 4.3% among 150,000; AID 894; active means well fitted inhibition curve with a large enough effect, not every such curve was filed as active; inconclusive means small, poorly fitted or top-dose-only effect, or another doubt; inactive means no such curve, though single readings can be large or run the other way
#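 NADH formation kinetics: reaction with 30 uM PGE2 and 1 mM NAD+ (final), 20 nM enzyme, Tris-HCl pH 8 with Tween 20, after 15 min compound preincubation at room temperature. Fluorescence change, last versus first of five reads.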
# Tau fibril ThT: blocks human tau fibril formation measured by thioflavin T. recombinant tau K18 P301L (four-repeat tau fragment), heparin-induced fibrillization, ThT fluorescence. P10636. hit rate 2.1% among 270,000. AID 1460. Potency, µM (top dose mostly 57.4 µM), most hits filed as inhibitors; further: nearly all actives have a fitted effect of over 55% in size
#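 Tau K18 P301L fragment (15 uM unlabeled plus 0.24 uM Alexa 594-labeled) in 100 mM sodium acetate pH 7 with compound, fibrillization induced by 20 uM heparin for 6 hr at 37 C. Thioflavin T (30 uM) added, fluorescence read after 1 hr (ex 450, em 510 nm).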
# NPSR antag: blocks cAMP signaling of the human neuropeptide S receptor; Q6W5P4; CHO-NPSR cells, cAMP TR-FRET, antagonist mode; Potency, µM (series often up to 38.3 µM), most hits filed as inhibitors; hit rate 1% among 220,000; further: nearly all actives have a fitted effect of over 50% in size
# Hits are given with their value; 0 = inactive; ? = inconclusive; - = no result given; [ ] = remark or other dose. Unless noted, the call rests on the fitted dose curve; in most records, active means well fitted curve in the direction sought with a large enough effect; inconclusive means small, poorly fitted or top-dose-only effect, or another doubt; inactive means no such curve, though single readings can be large; an effect the other way counts as inactive or inconclusive.
SMILES,Tau fluor cs,Tau FP inhib,ALDH1A1 inh,HPGD block,Tau fibril ThT,NPSR antag
O=C(CCN1CCN(C(c2ccccc2)c2ccccc2)CC1)N/N=C/c1ccc(O)cc1O,16µM[quencher],?,0,0,0,0
CCN(CC(=O)NC(C)(C)C)C(=O)C(c1ccccc1)c1ccccc1,0,0,0,-,0,0
CCOc1cc(NC(=S)NCC2CCCO2)c(OCC)cc1NC(=O)c1cccc(F)c1 (stereo unspecified),0,0,0,-,0,0
COc1cc(/C=C2\SC(=Nc3ccc(N4CCOCC4)cc3)N(C)C2=O)ccc1OC(C)C(=O)O (stereo unspecified),0,?,0,0,?,0
O=C1C[C@@H]2CCN3C(=O)CCC[C@@H]([C@H]23)[C@@H]1Cc1ccccc1,0,0,16µM,0,0,-
CCOC(=O)c1ccc(N2Cc3ccccc3C2)cc1O,0,0,20µM,0,?,0
Cc1cc(=O)n2[nH]c(=O)c(N=Nc3ccccc3)c2[nH]1,0,0,?,?,14.1µM,0
COc1cccc(Nc2nc(=O)[nH]nc2C)c1,0,0,0,0,0,0
C=CCN1C(=O)C(Cc2ccc(SC(F)F)cc2)SC1=Nc1ccc(C(=O)O)cc1 (stereo unspecified),0,0,10µM,-,0,0
O=C(c1cc2sccc2n1Cc1ccccc1)N1CCc2ccccc21,0,0,0,0,0,10µM
C/C(=N\NC(=O)c1ccn(C)n1)c1ccc(NC(=O)C2CCCC2)cc1,0,0,0,14.1µM,0,0
O=[N+]([O-])c1cc(S(=O)(=O)N2CCCC2)ccc1N/N=C/c1cccnc1,0,0,0,0,0,0
CCN(CC)C(=O)C1CCCN(Cc2ccc3c(c2)OCO3)C1 (stereo unspecified),0,0,0,0,0,0
COc1ccc(C=C2c3ccccc3C(=O)c3ccccc32)c(OC)c1,?,0,-,-,?,0
COc1ccc(/C=N/Nc2ncccc2[N+](=O)[O-])c(OC)c1,?,0,?,-,13µM,0
CCN1C(=O)C(=O)N(CC(=O)Nc2ccccc2Oc2ccccc2)C1=O,0,0,0,-,0,0
O=C(Cn1nc(C(F)F)cc1C(F)F)NNC(=S)Nc1ccc(F)cc1,0,0,0,0,0,0
O=C(Nc1c2c(nn1-c1ccccc1)CS(=O)C2)c1ccc(S(=O)(=O)N2CCOCC2)cc1 (stereo unspecified),0,0,0,-,0,0
O=C(CSc1nnc2scc(-c3ccccc3)n12)N1CCN(Cc2ccccc2)CC1,0,0,0,0,0,0
S=C(Nc1ccc(Nc2ccccc2)cc1)Nc1ccccn1,0,0,15.8µM,-,0,0
CSC1=NSC2=NC(=O)/C(=C/c3coc4ccc(O)cc4c3=O)C(=N)N12,?,0,?,22µM,22µM,0
COC(=O)c1c(C)[nH]c(C(=O)CSc2nnnn2-c2ccccc2)c1C,0,0,0,0,0,0
NNC(=O)CSc1nnnn1-c1ccccc1,0,0,-,-,0,0
Cc1ccc(C(=O)CNc2ccccc2C)cc1,0,0,11.2µM,0,?,0
COc1ccc2c(c1)C(=O)[C@@H](OC(=O)NC1CCCC1)[C@H](c1ccc(OC)c(Br)c1)O2,0,0,0,0,0,-
SMILES,Tau fluor cs,Tau FP inhib,ALDH1A1 inh,HPGD block,Tau fibril ThT,NPSR antag
CC[C@H]1C(c2ccc(F)cc2)=NN(c2ccccc2)[C@@H]1CO,22µM[quencher],?,?,?,?,-
Cc1ccccc1S(=O)(=O)NC1OC(=O)C(Oc2ccccc2)=C1Br (stereo unspecified),0,0,0,-,0,0
Cc1ccc(S(=O)(=O)NNc2ccccc2)cc1,0,0,5.6µM,5µM,0,0
COc1ccc(Oc2ncc3ncc(=O)n(Cc4cccs4)c3n2)cc1,-,-,?,0,-,-
Cc1cc(C)nc(-n2nc(C)c3c2N(Cc2ccccc2F)C(=O)CC3c2ccc(Cl)cc2)n1 (stereo unspecified),0,0,-,-,0,-
Cc1nc2c(-c3ccccc3)c(C)nn2c(C)c1CCC(=O)Nc1ccccc1F,0,0,-,-,?,-
Cc1ccccc1C(=O)NC(=S)NCc1cccnc1,0,0,0,-,0,0
COc1ccccc1CNC(=O)c1ccc2c(c1)sc1nc(-c3ccc(F)cc3)cn12,0,0,-,-,0,-
CCCc1cc(NC(=O)CCl)n(-c2ccccc2)n1,0,0,0.891µM,-,0,0
COc1ccc(COC(=O)c2[nH]c3c(c2C)C(=O)CC(c2ccc(OC)c(OC)c2)C3)cc1 (stereo unspecified),0,0,-,-,?,-
Cc1ccc(Nc2nc(N)nc(CN3CCN(C(=O)c4ccco4)CC3)n2)cc1Cl,0,0,7.9µM,0,?,?
CN(C)S(=O)(=O)c1cc(NC(=O)COC(=O)CCSc2ccc(Cl)cc2)ccc1Cl,?,?,?,0,0,0
O=C(COC(=O)C1CCN(S(=O)(=O)c2ccccc2)CC1)NC(=O)c1ccc(OC(F)F)cc1,0,0,0,0,0,0
CCS(=O)(=O)N1CCN(C(=O)c2ccco2)CC1,0,0,0,0,0,?
O=C(NCc1cccs1)c1nc2c(nnn2Cc2ccc(F)cc2)c(=O)[nH]1,0,0,0,14.1µM,0,0
O=C(/C=C/c1ccc(Cl)cc1)N1CCN(c2ccc(Cl)cc2[N+](=O)[O-])CC1,0,0,0,0,7.9µM,0
COc1cccc(-c2cc(C(F)(F)F)n3nc(C(=O)N4CCCCC4c4cccnc4)cc3n2)c1 (stereo unspecified),0,0,22µM,-,0,?
CC1CCCN(C(=O)c2ccc3c(=O)n(C4CCCC4)c(=S)[nH]c3c2)C1 (stereo unspecified),0,0,3.5µM,-,0,?
S=C(c1ccc(-c2ccccc2Cl)o1)N1CCOCC1,?,0,7.94µM,8.91µM,25.1µM,0
CCOc1ccc(NC(=O)c2c(NCc3sccc3C)sc3c2CCCCC3)cc1,?,?,-,-,14µM,-
Nc1nncn1C(=O)CCCOc1ccc(Cl)cc1Cl,0,0,0,?,0,0
Cc1ccc(NC(=O)c2c(C)oc3ccc(O)c(CN(C)Cc4ccccc4)c23)c(C)c1,0,0,-,-,0,-
CC1=NOC(=O)/C1=C\c1ccc2c(c1)OCO2,0,0,13µM,-,?,0
Cc1ccc2[nH]c(CSc3nnc(NC(=O)COc4ccccc4Cl)s3)cc(=O)c2c1,0,?,-,-,0,-
COCCN=C1Sc2nc3ccc(C)cc3cc2CN1Cc1ccco1,0,0,25µM,0,?,?
CC(=O)Nc1ccc(N/C=C/C(=O)C(C)(C)C)cc1,0,0,22µM,?,?,0
Cc1[nH]n(-c2ccc([N+](=O)[O-])cc2)c(=O)c1C=NCCc1c(C)[nH]c2ccccc12,22µM[quencher],?,0,0,?,0
Cc1c(CCOC(=O)c2cc([N+](=O)[O-])cc([N+](=O)[O-])c2)sc[n+]1CC(=O)c1ccccc1,0,0,0,-,?,10µM
CCn1cc(S(=O)(=O)c2cc(C)cc(C)c2)c(=O)c2cc(F)c(N3CCC(C)CC3)cc21,0,0,-,-,0,-

# From PubChem BioAssay
